A word on the % Inhibition: it is the drop in the measured response relative to a control, in per cent.

The values below come from article PMC4552634, “A New Set of Chemical Starting Points with Plasmodium falciparum Transmission-Blocking Potential for Antimalarial Drug Discovery” (PLoS ONE, 2015).

In all, about 13,000 compounds went through this assay and about 3,200 (25%) showed an effect of 50% or more. The list shows a part of the results.

The test system of the experiment is P. falciparum stage V gametocytes. Also noted: BacTiter-Glo ATP luminescence viability of purified stage V gametocytes in 384-well plates, per cent inhibition versus DMSO. To be noted: 48 h, 5 µM; inhibitor.
As for `CN(CCCN(C)c1cc(NC(=O)c2ccc(F)cc2)ccn1)Cc1cccc(F)c1` [TCMDC-135041], the “% Inhibition” value is recorded as -7.091%.

Regarding `C=C[C@]1(C)C[C@@H](OC(=O)CSC2CN3CCC2C3)[C@@]2(C)C3C(=O)CC[C@@]3(CC[C@H]2C)[C@@H](C)[C@@H]1O` (some centres unmarked) [TCMDC-139185], the “% Inhibition” value came out at 16.51%.

As for `Cc1cc(-c2cccc(CNC3CCN(C)CC3)c2)ccc1S(=O)(=O)NC1CCC1` [TCMDC-132380], the “% Inhibition” value is reported as 72.06%.

With `CC(C)(C)Oc1ccc(C[C@@H]2NC3(C(=O)N(Cc4ccc(Cl)c(Cl)c4)c4ccccc43)C3C(=O)N(c4ccc(Br)cc4)C(=O)C32)cc1` (some centres unmarked) [TCMDC-139775], the “% Inhibition” value was -22.32%.

Take `COc1cc(Cc2cnc(N)nc2N)cc(OCCCCNS(=O)(=O)C(F)(F)F)c1OC` [TCMDC-137348]: the “% Inhibition” value is reported as 8.081%.

Turning to `CCN1C(=O)C(CC(=O)Nc2cccc(Cl)c2)N(Cc2ccc(OC)c(OC)c2)C1=S` (stereo not drawn) [TCMDC-123795], the “% Inhibition” value is listed as 79.41%.

With `CN(C)CCCOc1ccc(CNCc2cccc(Oc3ccc(Cl)cc3)c2)cc1` [TCMDC-140101], the “% Inhibition” value stood at 61.18%.

For the molecule `O=C(NC1CCN(Cc2ccccc2)CC1)c1ccc2c(=O)n(Cc3ccc(Cl)cc3)c(=S)[nH]c2c1` [TCMDC-125694], the “% Inhibition” value is 0.6987%.

As for `CC(C)(CNCCOc1ccc(Cl)cc1)c1nc(-c2ccc(Cl)c(O)c2)c(-c2ccnc(N)n2)[nH]1` [TCMDC-141161], the “% Inhibition” value was 36.73%.

As to `O=C(Nc1ccccc1)c1nn(CCCN2CCC(N3CCCC3)CC2)cc1-c1ccc(Cl)c(Cl)c1` [TCMDC-141727], the “% Inhibition” value amounted to 76.09%.

With `C#CCCC(=O)Nc1cccc(-c2cccc(-c3nc4c(C)cccc4[nH]3)c2)c1` [TCMDC-136857], the “% Inhibition” value is on record as 61.5%.

`CCCCCCCCc1c(C)[nH]c(C)c(C#N)c1=O` [TCMDC-137431]: the “% Inhibition” value was 44.76%.

As for `O=C(N[C@@H](Cc1ccccc1)[C@H](O)CNC1CCCCC1)c1cc(C2CCCC2)cc(N2CCCC2=O)c1` [TCMDC-138869], the “% Inhibition” value was 29.86%.

Consider `Cc1cccc2nc(-c3ccc(-c4ccc(CNCCNC(=O)c5ccnn5C)cc4)cc3)[nH]c12.O=C(O)C(F)(F)F` [TCMDC-133017], for which the “% Inhibition” value came to 85.49%.

Turning to `Cc1ccc(C(=O)Nc2cccc(CN3CCCN(Cc4ccc(O)cc4)CC3)c2)cc1` [TCMDC-141815], the “% Inhibition” value is 21.11%.

As for `CCCC1N=C(N)N=C(N)N1c1ccccc1` (stereo not drawn) [TCMDC-131293], the “% Inhibition” value is listed as -19.04%.

Turning to `COc1cc(N)c(Cl)cc1C(=O)NC1CCC(NCC2CCCCC2)CC1` (centres unmarked) [TCMDC-136726], the “% Inhibition” value was 0.4196%.

Turning to `CCCCc1ccc(-c2ccc3[nH]c(C)c(Br)c(=O)c3c2)cc1` [TCMDC-135463], the “% Inhibition” value was 34.89%.

In the case of `CC(C)(C)c1cc(C(=O)N2CCN(c3cnccn3)CC2)n(Cc2ccccc2)n1` [TCMDC-133778], the “% Inhibition” value was determined as 6.708%.

In the case of `COc1ccccc1-c1csc(C(=O)NCC2CCN(Cc3ccc(C(C)C)cc3)C2)c1` (centres unmarked) [TCMDC-134510], the “% Inhibition” value is listed as -33.71%.

In the case of `COc1cc(CNCCCNc2nc3ccsc3c(=O)[nH]2)c2[nH]cc(Cl)c2c1` [TCMDC-140349], the “% Inhibition” value is given as -35.52%.

On to `COc1ccc(-c2cccc(NC(=O)c3ccc(C#N)cc3)c2)cc1CN(C)CCN(C)C` [TCMDC-133341], for which the “% Inhibition” value was determined as 14.59%.

For the molecule `CN1CCN(c2cc(NC(=O)Nc3cccc(Cl)c3Cl)ccc2Cl)CC1` [TCMDC-139114], the “% Inhibition” value was -11.69%.

Consider `COc1ccc(CN2C(=S)N(Cc3ccccc3)C(=O)C2CC(=O)Nc2ccccc2)cc1OC` (stereo not drawn) [TCMDC-123874], for which the “% Inhibition” value was determined as 33.25%.

Regarding `Cc1cc(CN2CC[C@H](NC(=O)c3ccc(Cl)c(Cl)c3)C2)ccc1OCCCN(C)C` [TCMDC-140278], the “% Inhibition” value was determined as 26.92%.

Consider `O=C1C(c2ccccc2)=C(Nc2ccc(Cl)cc2)c2ccccc21` [TCMDC-125493], for which the “% Inhibition” value is recorded as 32.25%.

With `Cc1[nH]c2ccc(O)cc2c1C1CCN(CC2CCN(C(=O)/C=C/c3ccc(Cl)c(Cl)c3)CC2)CC1` [TCMDC-140219], the “% Inhibition” value was found to be 39.96%.

Consider `N=C(N)c1ccc(-c2cc(-c3cccc(C(=N)N)c3)on2)cc1` [TCMDC-137264], for which the “% Inhibition” value is 7.482%.

As for `Cc1cccc2nc(-c3ccc(-c4cccc(CN5CCN(c6ccc(C#N)cn6)CC5)c4)s3)[nH]c12.O=C(O)C(F)(F)F` [TCMDC-133111], the “% Inhibition” value was -25.75%.

Regarding `Clc1ccc(-c2cnc3ccc(NCc4ccncc4)nn23)cc1` [TCMDC-136682], the “% Inhibition” value is 21.16%.

For `COc1cccc2c(C)cc(NCc3ccc(Cl)cc3)nc12` [TCMDC-125774], the “% Inhibition” value is -17.6%.

`CCOc1cc(C(=O)NC2CC(C)(C)N(C)C(C)(C)C2)ccc1-c1nc2cc(Cl)c(Cl)cc2[nH]1` [TCMDC-140058]: the “% Inhibition” value came to 24.71%.

On to `CN1CCN(CC(=O)Nc2cccc(-c3ccc(-c4nc5ccc(F)cc5[nH]4)cc3)c2)CC1` [TCMDC-136978], for which the “% Inhibition” value is recorded as 78.56%.

As for `CC(C)(C)c1cc(C(=O)Nc2cccnc2)cc(C(=O)Nc2cccnc2)c1` [TCMDC-125788], the “% Inhibition” value is recorded as -16.11%.

As to `COc1ccc(CN2CCN(CC(=O)Nc3cc(Cl)ccc3-n3cncn3)CC2)cc1F` [TCMDC-125242], the “% Inhibition” value is recorded as 66.84%.

Regarding `CN(C)C(=O)c1ccc(CN(Cc2ccc(OC(C)(C)C)cc2)Cc2ccc3c(c2)OCCO3)cc1` [TCMDC-136615], the “% Inhibition” value is recorded as 62.57%.

Take `Cc1ccc(N2C(=O)C3C(C2=O)C2(c4ccccc4)C(=O)C3(c3ccccc3)C(c3ccccc3)=C2c2ccccc2)c(C)c1` (stereo not drawn) [TCMDC-124184]: the “% Inhibition” value is 31.21%.

Turning to `CCC(CC)(CCC#N)CN(C[C@@H](O)[C@H](Cc1ccccc1)NC(=O)OC(C)(C)C)S(=O)(=O)c1ccc(OC)cc1` [TCMDC-138270], the “% Inhibition” value is listed as 4.425%.

For `O=C(/C=C/c1ccc(Cl)c(Cl)c1)NCCCCCN1CCCN(C(=O)Nc2ccc(OC(F)F)cc2)CC1` [TCMDC-135756], the “% Inhibition” value is -55.78%.

For `CCOc1ccc(C(=O)Nc2cc(Br)c3c(c2)CNCC3)cc1Cl` [TCMDC-139730], the “% Inhibition” value is 27.05%.

Consider `c1ccc(CSC2=NNC(c3ccccn3)S2)cc1` (stereo not drawn) [TCMDC-123769], for which the “% Inhibition” value came out at 99.43%.

Take `CS(=O)(=O)c1ccc(Nc2ncc(-c3ccc(S(C)(=O)=O)cc3)c(OCC(F)(F)F)n2)cc1` [TCMDC-138524]: the “% Inhibition” value is 24.49%.

With `CCN1CCC(N(Cc2ccc(-c3ccc(C(F)(F)F)s3)cc2)C(=O)Cn2c(CCc3cccc(F)c3F)nc(=O)c3ccccc32)CC1` [TCMDC-141282], the “% Inhibition” value was 107.7%.

On to `CNC(=O)c1cnc(Nc2ccc(N3CCN(C)CC3)c(C)c2)nc1NC` [TCMDC-134162], for which the “% Inhibition” value is 36.76%.

For the molecule `CCOC(=O)c1ccc(NC(=O)Nc2cccc(-c3cccc(-c4nc5c(C)cccc5[nH]4)c3)c2)cc1` [TCMDC-133264], the “% Inhibition” value was determined as -4.791%.

Turning to `CN(C)CCNCc1nc(-c2ccc3c(Nc4ccc(Oc5ccccc5)cc4)ccnc3c2)cs1` [TCMDC-138410], the “% Inhibition” value is reported as 95.14%.

For the molecule `c1cc(CN2CCCCC2)cc(-c2ccc(-c3nc4ccccc4[nH]3)cc2)c1` [TCMDC-133890], the “% Inhibition” value is recorded as -8.246%.

As to `Cc1ccc(-c2noc(COc3ccccc3C(=O)NC3CCCC3)n2)cc1` [TCMDC-124748], the “% Inhibition” value was 47.39%.

Take `COc1cc(Cc2cnc(N)nc2N)ccc1OCc1csc(-c2ccc(Cl)cc2)n1` [TCMDC-138680]: the “% Inhibition” value was determined as 16.88%.

Regarding `CN(C)C(CNC(=O)c1cc(-c2ccncc2)c(-c2ccc(Cl)c(O)c2)o1)c1ccccc1` (stereo not drawn) [TCMDC-135438], the “% Inhibition” value worked out at -15.77%.

Take `Oc1cccc(-c2cnc3ccc(NCc4ccc(F)cc4)nn23)c1` [TCMDC-136676]: the “% Inhibition” value was determined as 39.41%.

As to `Cc1noc(C)c1-c1cccc(CNCc2ccc(-c3ccc(-c4nc5cc(F)ccc5[nH]4)s3)cc2)c1.O=C(O)C(F)(F)F` [TCMDC-133054], the “% Inhibition” value is 12.51%.

For `O=C(C=Cc1ccc(Cl)c(Cl)c1)NCCCCCN1CCC(CCCNC(=O)/C=C/c2ccccc2)CC1` [TCMDC-139571], the “% Inhibition” value is -9.203%.

In the case of `Cc1nnsc1C(=O)Nc1ccc(-c2cccc(-c3nc4ccc(F)cc4[nH]3)c2)cc1` [TCMDC-137080], the “% Inhibition” value is on record as -15.9%.

With `NC(=O)c1cccc(C(=O)Nc2cccc(-c3csc(-c4nc5ccccc5[nH]4)c3)c2)c1` [TCMDC-132399], the “% Inhibition” value is reported as -9.606%.

As for `Clc1ccc(-c2csc3ncnc(Cl)c23)cc1` [TCMDC-123811], the “% Inhibition” value is reported as 48.01%.

For the molecule `CCC(C)NC(=O)Nc1cccc(-c2cccc(-c3nc4c(C)cccc4[nH]3)c2)c1` (stereo not drawn) [TCMDC-133239], the “% Inhibition” value is recorded as 36.1%.

On to `COc1cc(C(=O)N2CCOC(CCN3CCC[C@H]3C(=O)Nc3ccccc3)(c3ccc(Cl)c(Cl)c3)C2)cc(OC)c1OC` (some centres unmarked) [TCMDC-135571], for which the “% Inhibition” value is reported as 90.6%.

With `CN1CCN(CCCN(Cc2ccc(-c3ccc(CNC4CCCC4)cc3)cc2)C(=O)CCC2CCCC2)CC1` [TCMDC-140560], the “% Inhibition” value is 99.06%.

On to `COc1cc(C=Cc2ccc3ccccc3n2)cc(Br)c1OCC(=O)N(C)C` [TCMDC-124818], for which the “% Inhibition” value came out at 44.47%.

Turning to `COc1ccc2c(NN=Cc3cccc(F)c3)cc(C)nc2c1` [TCMDC-142085], the “% Inhibition” value was determined as 106.9%.

`Cc1ccc(NC(=O)NC2CCN(c3ccnc4cc(Cl)ccc34)CC2)cc1` [TCMDC-133571]: the “% Inhibition” value is -34.41%.
